From PubChem BioAssay
An excerpt weighted towards active compounds, which were near 18% of everything screened.
DT40 TDP1 CPT: DT40-hTDP1 cell growth loss with CPT; Potency, µM (doses to about 46.2 µM), for the others: at the highest dose activity change, negative = growth inhibition, most hits filed as inhibitors; 420,000 tested, 12% active; chicken DT40 Tdp1-/-;hTDP1 cells + 20 nM CPT, ATP luminescence, 48 h; AID 686979; note: potency is the fitted concentration of half-maximal effect; % is set by controls: 0 for no effect and ±100 for the full control effect; nearly all actives have a fitted effect of over 55% in size
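Chicken DT40 Tdp1-/- cells stably complemented with human TDP1 were seeded at 400 cells/well in medium containing 20 nM camptothecin, exposed to pin-transferred compounds, and grown at 37 °C for at least 48 hr. Viability was read as ATP luminescence.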
TGFb SMAD3 inh: inhibitors of TGF-b signaling. HepG2 CAGA-GFP TGF-b/SMAD3 reporter, GFP fluorescence, 18 h; TGF-beta stimulated, 500 pg/mL final. Potency, µM (highest dose often 46.1 µM), without a hit: at the highest dose activity, negative = inhibition, actives largely listed as inhibitors. 410,000 tested, 1.2% active. AID 588855; note: potency is the fitted concentration of half-maximal effect; % is set by controls: 0 for no effect and ±100 for the full control effect; nearly all actives have a fitted effect of over 65% in size
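HEPG2 CAGA-GFP cells (1000/well, DMEM with 1% FBS) were pre-incubated 2 h at 37 degrees C, given compound by pin tool, then stimulated with TGF-beta at 500 pg/mL final for 18 h before per-cell GFP fluorescence imaging.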
IL1B secr inh: inflammasome signaling inhibition, IL-1 beta readout; activity change, % at 57.5 µM; THP-1 LPS/ATP IL-1B secretion, AlphaLISA, 16 h; active compounds read low; 360,000 tested, 4.7% active; AID 743279; in the data active = activity change below about -50%; inconclusive = mostly about -30% to -49%; note: % is set by controls: 0 for no effect and ±100 for the full control effect
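THP-1 cells pretreated 1 hr with compounds (up to 57.5 uM final), then stimulated with LPS (250 ng/mL final) plus ATP (1.25 mM final); secreted IL-1B measured by AlphaLISA after 16 hr, decreased signal indicating inhibition.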
DT40 TDP1 no CPT: qHTS for Inhibitors of human tyrosyl-DNA phosphodiesterase 1 (TDP1): qHTS in cells in absence of CPT; DT40 Tdp1-/- hTDP1 cells, no CPT, ATP luminescence, 48 h; Potency, µM (titrated, usually from 46.2 µM), for inactives: at the top dose activity change, negative = growth inhibition, hits mostly inhibitors; 420,000 tested, 15% active; note: potency is the fitted concentration of half-maximal effect; % is set by controls: 0 for no effect and ±100 for the full control effect; nearly all actives have a fitted effect of over 55% in size
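Seeded 400 DT40-hTDP1 cells/well (vehicle DMSO, no 20 nM CPT); pinned compounds; ≥48 hr at 37 °C; CellTiter-Glo luminescence as viability measure.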
TDP1 inh: TDP1 (human) enzyme inhibition | recombinant TDP1, AlphaScreen DNA substrate cleavage | 350,000 tested, 0.28% active | Potency, µM (doses to about 130 µM), without a hit: at the top dose activity change, negative = inhibition, actives largely listed as inhibitors | Q9NUW8; note: potency is the fitted concentration of half-maximal effect; % is set by controls: 0 for no effect and ±100 for the full control effect; nearly all actives have a fitted effect of over 40% in size
Target sequence (Q9NUW8 whole entry, looked up): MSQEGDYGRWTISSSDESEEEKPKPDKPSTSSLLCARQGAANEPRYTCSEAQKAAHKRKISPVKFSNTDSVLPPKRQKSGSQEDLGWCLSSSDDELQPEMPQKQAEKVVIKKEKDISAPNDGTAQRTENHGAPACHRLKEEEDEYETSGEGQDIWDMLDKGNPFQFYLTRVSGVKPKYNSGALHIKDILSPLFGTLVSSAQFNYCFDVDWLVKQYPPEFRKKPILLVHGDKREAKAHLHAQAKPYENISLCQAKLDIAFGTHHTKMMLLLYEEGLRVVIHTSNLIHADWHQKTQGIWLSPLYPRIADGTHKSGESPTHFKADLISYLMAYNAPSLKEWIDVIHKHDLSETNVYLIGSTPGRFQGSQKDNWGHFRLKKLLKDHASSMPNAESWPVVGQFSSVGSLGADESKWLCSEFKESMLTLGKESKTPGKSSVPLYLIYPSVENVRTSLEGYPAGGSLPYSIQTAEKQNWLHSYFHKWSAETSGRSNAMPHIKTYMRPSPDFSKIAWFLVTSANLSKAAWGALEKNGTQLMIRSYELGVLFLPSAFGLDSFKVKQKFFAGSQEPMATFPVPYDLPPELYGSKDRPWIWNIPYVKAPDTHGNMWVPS
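Recombinant E. coli-expressed Tdp1 (1 nM) preincubated with compound 15 min at RT, then 5'-biotin/3'-phosphotyrosine-FITC DNA substrate (15 nM) added for 5 min. AlphaScreen beads (10 ug/ml) added, 10 min RT; tyrosine-FITC cleavage read as signal loss.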
HepG2 tox: kills HepG2 cells in TGF-b inhibitor counter-screen; 410,000 tested, 0.76% active; HepG2 CAGA-GFP viability, ATP luminescence, 18 h; Potency, µM (doses to about 46.1 µM), for inactives: top-dose activity change, negative = cytotoxicity, most hits filed as cytotoxic; AID 588856; note: potency is the fitted concentration of half-maximal effect
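HepG2 CAGA-GFP cells (1000/well, DMEM with 1% FBS) received compound, then TGF-beta at 500 pg/mL final, and were incubated 18 hours at 37 degrees C. Viability was read by CellTiter-Glo luminescence. Media-only wells were set as complete cell-killing and DMSO as no toxicity.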
Numbers without * were called inactive; i = inactive; ? = inconclusive; nt = no result given; ! = not active in a repeat; [ ] = another dose, or the depositor's remark. Unless noted, calls come from the whole dose curve; as a rule, active = well fitted curve in the direction sought with a large enough effect; inconclusive = small, poorly fitted or top-dose-only effect, or another doubt; inactive = no such curve, though single readings can be large; an effect the other way counts as inactive or inconclusive.

SMILES	DT40 TDP1 CPT	TGFb SMAD3 inh	IL1B secr inh	DT40 TDP1 no CPT	TDP1 inh	HepG2 tox
CC(=O)Nc1ccc(Nc2cc(C)nc3c(-c4ccc(Cl)cc4)cnn23)cc1	18.4µM*	-28.5%	-7.3	23.1µM*	0.0%	-21.5%
CCC(=O)[C@@H](C)[C@@H](OC(C)=O)[C@H](C)C[C@@H](C)[C@H]1OC(=O)C[C@@]2(O)CC=C(C)C(O2)C(C)=CCCC[C@H](O[C@H]2C[C@@H](OC(N)=O)[C@H](OC(C)=O)[C@@H](C)O2)C=C[C@H](C)C[C@H]1C	?	nt	18.3	2.91µM*	nt	nt
COc1ccc(S(=O)(=O)n2nc(C)c(S(=O)(=O)N3CCCCCC3)c2C)cc1OC	-22.6%	-18.7%	nt	-1.2%	1.8%	-11.7%
CCN1CCSc2ccc(C(=O)NC(C)c3ccccc3)cc21 (stereo unspecified)	18.4µM*	-4.7%	nt	23.1µM*	6.4%	2.0%
CCC(=O)N1N=C(c2cccs2)CC1c1ccc(OC)cc1 (stereo unspecified)	10.5%	-10.0%	-0.5	-9.1%	nt	-0.8%
Cc1ccc(S(=O)(=O)N2[C@@H](c3ccc(Cl)cc3)C(C(=O)O)=CC[C@H]2c2cccs2)cc1	-4.5%	-22.9%	38.9	-5.6%	1.2%	-2.8%
COC(=O)C1=C(C)N(Cc2ccco2)C(=O)N[C@@H]1c1cccc(C(F)(F)F)c1	nt	nt	nt	nt	7.5%	nt
CCn1c(-c2cccnc2)nc2cc(NC(=O)COC)cc(C(=O)N3CCOc4ccccc4C3)c21	1.6%	nt	nt	-12.1%	nt	nt
COc1ccccc1C(=O)N1CCN(Cc2cc(=O)oc3cc(C)ccc23)CC1	?	-9.3%	nt	?	7.0%	-13.0%
CCN(CC)c1ccc(NC(=O)c2ccccc2F)cc1S(=O)(=O)Nc1ccccc1OC	?	-12.0%	-5.1	?	-3.1%	-29.4%
Cc1ccccc1NC(=O)c1sc(NC(=O)COc2ccccc2)c(C#N)c1C	?	-36.1%	2.4	18.4µM*	2.7%	-16.5%
COc1cc2c(cc1OC)-c1cc(Nc3ccc4c(c3)OCCO4)nc(=O)n1CC2	-29.5%	-2.0%	-70.3*	?	12.6%	-14.0%
COCC1CCN(C(=O)c2ccc(OC3CCN(Cc4ccccn4)CC3)cc2)C1 (stereo unspecified)	-21.2%	?	11.7	-17.3%	2.5%	0.1%
CC1CCCC(C)N1C(=O)CSc1nnc(COc2ccccc2)n1-c1ccccc1 (stereo unspecified)	?	-0.6%	-22.0	20.6µM*	3.5%	4.8%
O=C(OCC#CCSc1nnc(-c2ccc(F)cc2)o1)c1ccc(F)cc1	nt	nt	nt	nt	-10.7%	nt
NC(c1ccccc1)c1csc(Nc2ccc(S(N)(=O)=O)cc2)n1 (stereo unspecified)	-16.1%	-2.5%	42.0	-13.0%	nt	1.2%
O=c1oc2ccccc2nc1/C=C(\O)c1ccccc1	?	-9.7%	39.3	?	nt	-30.2%
COc1ccccc1N1CCN(Cc2nc(-c3cc(OC)c(OC)c(OC)c3)no2)CC1	23.1µM*	?	nt	18.4µM*	9.0%	-25.7%
Cc1cc(C)c2c(=O)cc(C(=O)NCc3ccccc3)oc2c1	3.7%	0.0%	29.9	-14.2%	nt	-11.6%
Cc1ccc(-n2c(Cc3ccccc3)nnc2SCc2nc(-c3cccs3)no2)cc1C	?	?	nt	23.1µM*	3.7%	-34.7%
Fc1ccc(-c2nnc(CN3CCN(c4ncc(C(F)(F)F)cc4Cl)CC3)o2)cc1	13µM*	-9.9%	-17.2	14.6µM*	-1.1%	-35.2%
CCN1CCN(c2ccc(NC(=O)c3cccnc3)cc2Cl)CC1	-8.2%	1.3%	6.4	-22.7%	2.1%	-20.2%
CC(Oc1ccc(Br)cc1)C(=O)NCC(C)(C)N1CCOCC1 (stereo unspecified)	-7.1%	25.0%	-0.7	-5.5%	15.9%	1.8%
Cc1cccc(C)c1NC(=O)C1(C)CSCC(=O)N1Cc1cccc(C(F)(F)F)c1 (stereo unspecified)	?	nt	-18.8	25.9µM*	nt	nt
COc1ccc(C)cc1NC(=O)CSc1ccc(-c2ccccn2)nn1	?	?	i	20.6µM*	4.8%	0.0%
SMILES	DT40 TDP1 CPT	TGFb SMAD3 inh	IL1B secr inh	DT40 TDP1 no CPT	TDP1 inh	HepG2 tox
Cc1ccc(Cc2c(C3CCCCC3)nc3cc(C)c(Br)c(C)n23)cc1	?	8.6%	15.8	?	nt	-21.1%
Cc1c(O)ccc2c3c(c(=O)oc12)CCCC3	?	0.2%	-0.8	?	3.3%	-1.5%
O=C(O)c1c[nH]c2nccnc12	2.5%	1.4%	?	2.6%	nt	-4.2%
Cc1oc2c(c1C(=O)Nc1cccc3ccccc13)CCCC2	10.3µM*	-0.2%	2.5	13µM*	1.0%	3.2%
O=C(N/N=C/c1c(O)n(-c2ccccc2Cl)c(=O)c2ccccc12)C1COc2ccccc2O1 (stereo unspecified)	?	-1.7%	50.9	?	8.2%	-45.6%
Cc1ccccc1NC(=O)Nc1cccs1	?	20.8%	5.5	?	10.9%	-2.6%
CCOc1ccc(CN2CCN(C(=O)c3cccc(F)c3)CC2)cc1	-24.6%	-28.7%	-59.6*	-21.9%	-4.4%	-12.7%
COc1ccc(CNC(=O)c2[nH]c(C)c(C(C)=O)c2C)cc1	9.2µM*	8.2%	46.1	?	5.2%[0.0935 µM]	0.3%
CC(C)c1ccc(NC2CCCN(C(=O)CCc3cn[nH]c3)C2)cc1 (stereo unspecified)	-23.3%	-5.0%	i	?	7.5%	0.0%
CCCC(=O)Nc1ccccc1NC(=O)CN(C)S(=O)(=O)c1ccc(C)cc1	-10.0%	-6.5%	0.4	-6.9%	0.0%	12.6µM*
CCCC(=O)Nc1ccc2nc(SCC(=O)N3CCOCC3)sc2c1	?	0.0%	nt	?	-2.6%	5.0%
CCOc1ccc(CCNC(=O)C(CC(C)C)N2Cc3ccccc3C2=O)cc1OCC (stereo unspecified)	10.3µM*	-10.6%	nt	9.2µM*	3.7%	-2.1%
c1ccc(COc2cccc(CNCc3cccnc3)c2)cc1	-23.2%	-15.3%	-0.8	?	2.7%	-18.5%
COc1cccc(-c2onc3ccc(C4(C)OCCO4)cc23)c1	?	-18.0%	-87.1*	?	5.9%	-31.6%
N#CC1(CCCN2CCCCC2)c2ccccc2CCc2ccccc21	?	35.6%	-57.1*	?	nt	4.6%
